Assay [1] deals with Death-associated protein kinase 1 (Homo sapiens) (UniProt P53355). Particulars: at 1 µM.
In assay [2] the target is T1, Serine/threonine-protein kinase DCLK2 (Homo sapiens) (UniProt Q8N568).
T1 sequence (whole entry): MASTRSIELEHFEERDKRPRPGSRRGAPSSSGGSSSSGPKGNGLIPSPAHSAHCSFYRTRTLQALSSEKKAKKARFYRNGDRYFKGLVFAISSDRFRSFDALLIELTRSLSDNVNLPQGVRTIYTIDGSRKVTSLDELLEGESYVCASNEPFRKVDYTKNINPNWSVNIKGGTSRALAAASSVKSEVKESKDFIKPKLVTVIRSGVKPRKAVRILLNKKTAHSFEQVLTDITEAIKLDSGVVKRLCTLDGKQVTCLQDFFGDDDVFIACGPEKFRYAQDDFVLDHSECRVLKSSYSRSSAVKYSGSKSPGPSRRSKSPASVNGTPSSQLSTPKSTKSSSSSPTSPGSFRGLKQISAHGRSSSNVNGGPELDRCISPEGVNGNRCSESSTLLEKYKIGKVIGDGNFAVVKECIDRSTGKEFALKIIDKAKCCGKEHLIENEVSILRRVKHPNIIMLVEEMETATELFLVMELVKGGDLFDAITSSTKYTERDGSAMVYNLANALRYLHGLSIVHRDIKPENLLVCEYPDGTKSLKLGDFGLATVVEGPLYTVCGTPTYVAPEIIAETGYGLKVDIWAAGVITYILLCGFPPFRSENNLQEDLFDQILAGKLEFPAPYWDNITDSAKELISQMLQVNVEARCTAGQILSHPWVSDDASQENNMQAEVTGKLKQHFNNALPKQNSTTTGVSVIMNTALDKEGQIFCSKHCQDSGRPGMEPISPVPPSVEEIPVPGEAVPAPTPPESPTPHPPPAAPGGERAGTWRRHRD
Particulars: at 0.1 µM.

The target in assay [3] is T1, Serine/threonine-protein kinase DCLK2 (Homo sapiens). Conditions: at 1 µM.
For assay [4], the target named is MAP kinase-activated protein kinase 2 (Homo sapiens) (UniProt P49137). Conditions: at 0.1 µM.
MAP kinase-activated protein kinase 2 (Homo sapiens), sequence (P49137 whole entry, looked up): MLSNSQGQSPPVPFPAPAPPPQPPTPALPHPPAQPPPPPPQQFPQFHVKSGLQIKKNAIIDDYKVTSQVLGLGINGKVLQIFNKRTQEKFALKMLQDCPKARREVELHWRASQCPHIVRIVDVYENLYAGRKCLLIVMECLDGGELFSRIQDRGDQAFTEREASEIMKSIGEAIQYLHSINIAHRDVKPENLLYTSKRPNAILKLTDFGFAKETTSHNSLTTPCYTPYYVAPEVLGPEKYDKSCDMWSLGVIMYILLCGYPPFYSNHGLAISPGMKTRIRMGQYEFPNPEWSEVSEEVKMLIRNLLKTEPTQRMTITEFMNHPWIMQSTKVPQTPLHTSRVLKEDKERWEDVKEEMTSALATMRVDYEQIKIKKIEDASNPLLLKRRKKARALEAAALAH
The target is the same in assay [5]. Particulars: at 1 µM.
Assay [6] concerns the target MAP kinase-activated protein kinase 3 (Homo sapiens) (UniProt Q16644). Conditions: at 0.1 µM.
The target is the same in assay [7]. Particulars: at 1 µM.
For assay [8], the target named is Serine/threonine-protein kinase MARK1 (Homo sapiens) (UniProt Q9P0L2). Particulars: at 0.1 µM.
Serine/threonine-protein kinase MARK1 (Homo sapiens), sequence (Q9P0L2 whole entry, looked up): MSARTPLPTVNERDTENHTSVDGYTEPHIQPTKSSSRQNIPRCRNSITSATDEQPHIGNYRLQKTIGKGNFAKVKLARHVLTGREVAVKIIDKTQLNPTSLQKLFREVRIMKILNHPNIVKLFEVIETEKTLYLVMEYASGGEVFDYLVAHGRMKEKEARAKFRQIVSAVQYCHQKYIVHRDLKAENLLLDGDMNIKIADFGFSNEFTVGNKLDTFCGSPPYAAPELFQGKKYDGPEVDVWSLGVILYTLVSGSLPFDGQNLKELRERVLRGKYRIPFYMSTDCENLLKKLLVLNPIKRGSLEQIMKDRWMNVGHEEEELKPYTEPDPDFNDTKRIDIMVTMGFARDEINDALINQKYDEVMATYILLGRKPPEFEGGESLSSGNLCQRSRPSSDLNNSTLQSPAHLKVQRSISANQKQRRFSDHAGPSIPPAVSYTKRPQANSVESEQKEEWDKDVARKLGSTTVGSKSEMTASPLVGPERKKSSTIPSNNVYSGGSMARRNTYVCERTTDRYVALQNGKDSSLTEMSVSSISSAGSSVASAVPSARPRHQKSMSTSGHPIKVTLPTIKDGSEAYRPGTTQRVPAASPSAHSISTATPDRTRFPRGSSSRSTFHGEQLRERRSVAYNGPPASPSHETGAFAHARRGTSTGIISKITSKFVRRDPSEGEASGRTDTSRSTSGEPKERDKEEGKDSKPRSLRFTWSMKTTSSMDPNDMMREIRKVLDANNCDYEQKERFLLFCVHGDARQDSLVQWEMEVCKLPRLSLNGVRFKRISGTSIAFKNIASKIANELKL
Assay [9] has the same target. Particulars: at 1 µM.
In assay [10] the target is MAP/microtubule affinity-regulating kinase 3 (Homo sapiens) (UniProt P27448). Particulars: at 0.1 µM.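 Further: mean percent inhibition of MARK3 kinase activity, measured within the GSK PKIS screening panel.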
MAP/microtubule affinity-regulating kinase 3 (Homo sapiens), sequence (P27448 whole entry, looked up): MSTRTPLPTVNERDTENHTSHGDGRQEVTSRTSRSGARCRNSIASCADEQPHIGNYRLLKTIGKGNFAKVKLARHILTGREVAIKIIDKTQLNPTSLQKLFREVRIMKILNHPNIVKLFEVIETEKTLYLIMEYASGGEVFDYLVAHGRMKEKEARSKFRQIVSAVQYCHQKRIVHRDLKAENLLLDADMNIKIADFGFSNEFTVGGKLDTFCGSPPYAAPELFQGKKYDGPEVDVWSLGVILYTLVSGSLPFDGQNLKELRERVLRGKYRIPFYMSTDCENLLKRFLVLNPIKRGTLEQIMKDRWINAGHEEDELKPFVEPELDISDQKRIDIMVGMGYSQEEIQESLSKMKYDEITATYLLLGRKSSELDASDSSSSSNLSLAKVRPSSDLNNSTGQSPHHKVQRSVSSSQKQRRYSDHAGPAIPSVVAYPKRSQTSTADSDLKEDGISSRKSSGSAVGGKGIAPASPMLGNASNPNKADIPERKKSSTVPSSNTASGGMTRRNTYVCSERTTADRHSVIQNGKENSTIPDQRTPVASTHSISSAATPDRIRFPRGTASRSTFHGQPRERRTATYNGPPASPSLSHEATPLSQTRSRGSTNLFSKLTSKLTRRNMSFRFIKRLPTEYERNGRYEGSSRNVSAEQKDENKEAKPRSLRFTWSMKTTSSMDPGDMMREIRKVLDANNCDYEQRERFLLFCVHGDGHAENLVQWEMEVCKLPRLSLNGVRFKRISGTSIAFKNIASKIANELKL

The values below come from ChEMBL document CHEMBL1961873, “Compounds: GSK PKIS; Assays: Nanosyn kinase panel” (2012).

One may read the inhibition as the change of the read-out against control, counted positive when it falls.

MAP kinase-activated protein kinase 3 (Homo sapiens), sequence (Q16644 whole entry, looked up): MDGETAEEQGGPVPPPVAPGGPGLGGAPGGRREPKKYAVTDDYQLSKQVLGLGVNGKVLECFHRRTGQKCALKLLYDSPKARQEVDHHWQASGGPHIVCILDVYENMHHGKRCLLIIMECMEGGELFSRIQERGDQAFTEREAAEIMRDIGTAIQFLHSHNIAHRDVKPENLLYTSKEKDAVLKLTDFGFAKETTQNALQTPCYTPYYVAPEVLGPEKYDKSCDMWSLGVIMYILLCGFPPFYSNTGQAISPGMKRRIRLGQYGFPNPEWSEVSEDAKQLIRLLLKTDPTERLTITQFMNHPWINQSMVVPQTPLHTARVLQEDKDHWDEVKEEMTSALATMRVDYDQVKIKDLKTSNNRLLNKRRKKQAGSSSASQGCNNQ
Death-associated protein kinase 1 (Homo sapiens), sequence (P53355 whole entry, looked up): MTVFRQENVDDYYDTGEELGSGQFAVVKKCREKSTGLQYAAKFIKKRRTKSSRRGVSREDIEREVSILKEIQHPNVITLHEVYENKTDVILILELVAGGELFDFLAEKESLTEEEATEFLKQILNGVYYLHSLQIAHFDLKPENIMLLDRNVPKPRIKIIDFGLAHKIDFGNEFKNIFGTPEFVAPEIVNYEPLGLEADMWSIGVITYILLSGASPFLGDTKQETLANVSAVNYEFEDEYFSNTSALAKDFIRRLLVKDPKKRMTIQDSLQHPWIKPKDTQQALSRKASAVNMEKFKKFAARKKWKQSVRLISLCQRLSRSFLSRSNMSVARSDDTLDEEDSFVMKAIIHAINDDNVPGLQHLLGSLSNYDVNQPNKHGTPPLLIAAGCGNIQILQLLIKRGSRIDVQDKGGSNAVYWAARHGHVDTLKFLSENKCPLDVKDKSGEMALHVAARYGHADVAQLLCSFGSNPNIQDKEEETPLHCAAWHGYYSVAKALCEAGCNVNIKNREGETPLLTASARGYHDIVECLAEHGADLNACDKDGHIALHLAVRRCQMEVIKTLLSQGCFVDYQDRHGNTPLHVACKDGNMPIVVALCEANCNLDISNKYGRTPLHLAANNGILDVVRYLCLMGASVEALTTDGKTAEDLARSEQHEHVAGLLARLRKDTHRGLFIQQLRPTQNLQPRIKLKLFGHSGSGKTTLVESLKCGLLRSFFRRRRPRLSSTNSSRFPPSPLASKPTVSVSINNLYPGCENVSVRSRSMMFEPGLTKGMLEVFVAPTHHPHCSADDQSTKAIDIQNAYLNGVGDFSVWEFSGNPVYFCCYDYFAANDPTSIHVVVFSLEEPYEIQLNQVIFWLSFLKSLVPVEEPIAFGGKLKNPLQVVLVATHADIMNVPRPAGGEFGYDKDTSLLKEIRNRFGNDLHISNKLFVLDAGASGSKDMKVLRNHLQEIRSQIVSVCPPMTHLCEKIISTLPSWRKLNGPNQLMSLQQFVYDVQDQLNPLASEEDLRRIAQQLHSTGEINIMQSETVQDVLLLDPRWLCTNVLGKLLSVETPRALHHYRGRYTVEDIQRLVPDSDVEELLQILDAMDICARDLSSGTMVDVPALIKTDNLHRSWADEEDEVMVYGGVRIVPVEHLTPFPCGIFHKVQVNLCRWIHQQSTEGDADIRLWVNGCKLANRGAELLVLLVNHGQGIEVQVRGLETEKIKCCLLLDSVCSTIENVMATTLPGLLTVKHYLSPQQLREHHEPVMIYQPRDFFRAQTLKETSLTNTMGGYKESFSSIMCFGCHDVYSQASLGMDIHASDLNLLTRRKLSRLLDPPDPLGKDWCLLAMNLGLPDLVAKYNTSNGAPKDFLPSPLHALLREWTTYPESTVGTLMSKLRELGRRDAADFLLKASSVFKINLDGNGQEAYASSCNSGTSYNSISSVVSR

For the compound `CCC(=O)Nc1ccc(C)c(-c2ccc(C(=O)NCC3CC3)cc2)c1`, the inhibition in [1] was -3.18%; in [2] it was -0.58%; in [3], 0.48%; in [4], 0.77%; in assay [5], 1.21%; in assay [6], 6.24%. Also, the inhibition was 20.1% in assay [7], 0.75% in assay [8], 1.92% in [9] and -0.99% in assay [10].
With `COc1cc(Nc2ncc(-c3ccccc3)o2)cc(OC)c1OC`, the inhibition in [1] is 1.28%; in [2], -1.54%; in assay [3], 1.6%; in assay [4] it was -1.14%; in assay [5], -0.59%; in assay [6] it was -1.98%. Moreover, the inhibition is -2.22% in assay [7], 2.34% in assay [8], 15.6% in assay [9] and 2.51% in assay [10].
Take `N#Cc1ccc(Oc2nccc(-c3c(-c4ccc(F)cc4)ncn3C3CCNCC3)n2)cc1`: the inhibition is -0.22% in assay [1]; 1.3% in assay [2]; 3.06% in assay [3]; 1.77% in assay [4]; 1.32% in assay [5]; 13.9% in [6]. The inhibition in assay [7] amounted to 30.8%; in [8], 0.23%; in assay [9], 3.06%; in assay [10], 1.6%.
For `COc1ccc2cc(-c3c(-c4ccncc4)nc(-c4ccc(S(C)(=O)=O)cc4C)n3C)ccc2c1`, the inhibition in [1] was -3.68%; in [2], 0.26%; in assay [3], -1.72%; in assay [4], -0.32%; in [5], -1.32%; in [6] it was -1.15%. The inhibition is 1.63% in [7], 3.38% in assay [8], 4.84% in assay [9] and 1.58% in [10].
Consider `CN(C)CCOc1ccc(-c2cc(-c3ccc4c(c3)CCC4=NO)c(-c3ccncc3)o2)cc1`, for which the inhibition is -1.18% in assay [1]; -2.52% in [2]; -1.37% in assay [3]; -1.35% in assay [4]; -1.61% in [5]; -1.27% in assay [6]. For the same compound, the inhibition in [7] was -1.84%; in assay [8] it was -2.08%; in assay [9], 1.81%; in assay [10], -5.74%.
For `O=C(Nc1n[nH]c2cc(-c3ccccc3)ccc12)C1CC1`, the inhibition turned out to be 7.04% in [1]; 0.55% in assay [2]; 1.05% in [3]; 3.04% in assay [4]; 2.8% in [5]; 5.91% in [6]. Also, the inhibition turned out to be 4.31% in assay [7], 4.97% in assay [8], 9.42% in assay [9] and 5.89% in assay [10].
For the compound `NC(=O)c1ccc(Oc2nccc(-c3c(-c4ccc(F)cc4)ncn3C3CCNCC3)n2)cc1`, the inhibition in assay [1] was -3.98%; in assay [2], 0.57%; in [3] it was 1.94%; in assay [4], 0.01%; in [5] it was 1.79%; in assay [6], 17.6%. For the same compound, the inhibition in assay [7] was 30.8%; in assay [8], 2.78%; in [9], 4.16%; in assay [10], 3.42%.
As to `COc1cc(Nc2ncc3c(C)nc(-c4cccc(Oc5ccccc5)c4)n3n2)cc(OC)c1OC`, the inhibition in [1] is 11.9%; in assay [2] it was 0.71%; in assay [3], 0.09%; in assay [4], 3.12%; in assay [5], 3.35%; in assay [6], 8.12%. Also, the inhibition was 7.79% in assay [7], 1.87% in [8], 6.76% in assay [9] and 3.73% in [10].
Regarding `Fc1ccc(-c2ncn(C3CCNCC3)c2-c2ccnc(Oc3ccc4c(c3)OCO4)n2)cc1`, the inhibition is -4.62% in assay [1]; 2.01% in assay [2]; 2.26% in assay [3]; 0% in assay [4]; -0.67% in assay [5]; 29.6% in assay [6]. Besides, the inhibition in assay [7] was determined as 31.2%; in assay [8], 2.98%; in assay [9] it was 5.01%; in assay [10], 3.59%.
For `CCc1nccc2c1nc(-c1nonc1N)n2CC`, the inhibition was 2.17% in assay [1]; -1.22% in [2]; 4.54% in assay [3]; -0.33% in [4]; -0.34% in assay [5]; 0.57% in assay [6]. For the same compound, the inhibition in [7] turned out to be 2.5%; in assay [8] it was 1.68%; in assay [9], 1.49%; in assay [10], 1%.
On to `COc1cc(N2CCN(C(C)C)CC2)ccc1Nc1nc(Nc2ccc(F)cc2C(=O)NC[C@@H](O)CO)c2cc[nH]c2n1`, for which the inhibition in assay [1] was 46.8%; in [2] it was 2.24%; in [3] it was -4.14%; in assay [4], 1.77%; in assay [5], 2.39%; in assay [6] it was 4.35%. Further, the inhibition in assay [7] is 4.3%; in assay [8], 3.88%; in assay [9], 7.69%; in assay [10], 1.03%.
Regarding `c1ccc(Oc2ccc(Nc3ncc(-c4ccccc4)o3)cc2)cc1`, the inhibition is 0.04% in assay [1]; 0.28% in assay [2]; -1.82% in assay [3]; 0.81% in assay [4]; 0.09% in [5]; 1.72% in [6]. Moreover, the inhibition in assay [7] is 1.73%; in assay [8], 1.66%; in [9] it was 0.44%; in [10] it was -0.01%.
As to `COc1cc2ncn(-c3cc(OCc4ccccc4C(F)(F)F)c(C(C)=O)s3)c2cc1OC`, the inhibition in assay [1] is 1.98%; in assay [2], -1.1%; in assay [3] it was 1.3%; in [4], 1.03%; in assay [5], 0.77%; in [6], 3.07%. Moreover, the inhibition in assay [7] stood at 2.6%; in [8] it was 4.34%; in assay [9], 2.61%; in assay [10], 0.67%.
`CCc1cccc(CC)c1/C=C/c1cncc(C(=O)NC)c1`: the inhibition in assay [1] was 4.2%; in assay [2], 1.1%; in [3], 1.19%; in assay [4], 0.82%; in assay [5], 0.99%; in assay [6] it was 4.47%. Also, the inhibition amounted to 3.44% in [7], 2.28% in assay [8], 1.27% in assay [9] and 3.86% in [10].
Regarding `CCS(=O)(=O)c1ccc(OC)c(Nc2ncc(-c3cccc(-c4ccccc4F)c3)o2)c1`, the inhibition in assay [1] is -0.11%; in [2], 1.37%; in assay [3], -3.8%; in assay [4], 0.06%; in assay [5], -0.23%; in [6], 1.08%. The inhibition was 1.04% in [7], 1.41% in assay [8], 0.75% in [9] and -0.41% in assay [10].
For the compound `CCS(=O)(=O)c1ccc(OC)c(Nc2ncc(-c3ccccc3Cl)o2)c1`, the inhibition in [1] is 4.97%; in [2], -0.26%; in assay [3] it was 5.11%; in assay [4], 0.24%; in assay [5] it was -0.21%; in [6] it was 2.9%. In addition, the inhibition in [7] stood at 3.29%; in assay [8], 0.31%; in assay [9], 0.38%; in assay [10], 1.45%.
As to `NC(=O)c1cc(-c2ccncc2)cc(-c2ccccc2)c1N`, the inhibition in [1] was -2.35%; in assay [2], 1.2%; in assay [3], 1.19%; in assay [4], -0.48%; in assay [5], -0.33%; in [6] it was 1.32%. Besides, the inhibition in [7] is -0.36%; in assay [8], 4.42%; in [9], 8.02%; in assay [10], 5.42%.
